Where “and” joins values, the source holds several entries; their conditions need not be identical. Equal values may be shown once. Results filed as inconclusive are left out. Entries that show only a call come without a potency. More than one record can exist for a structure, and the calls need not agree. Calls of active or inactive are those of the source. Unless noted, calls come from the whole dose curve; as a rule, active = well fitted curve in the direction sought with a large enough effect in the repeat runs; inconclusive = weak or mixed curves; inactive = no such curve, though single readings can be large; an effect the other way counts as inactive or inconclusive.
Assays:
[1] = qHTS assay to identify small molecule agonists of the vitamin D receptor (VDR) signaling pathway - cell viability counter screen (AID 743224); note: series mostly up to about 63 µM; nearly all actives have a fitted effect of over 50% in size
Procedure, shortened: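 Cells: VDR-bla, 2,000/well, settled 4 h. Treatment: compounds in DMSO, 16 h, 37C/5% CO2. Readout: CellTiter-Glo luminescence after 30 min RT.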

[2] = qHTS assay to identify small molecule antagonists of the vitamin D receptor (VDR) signaling pathway - cell viability counter screen (AID 743225); note: nearly all actives have a fitted effect of over 50% in size
Procedure, shortened: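 VDR-bla HEK 293T cells, 4 h pre-incubation at 37C, then compound plus 1-alpha,25-dihydroxyvitamin D3 (3 nM final) for 16 h. After the beta-lactamase FRET read, CellTiter-Glo was added to the same wells; luminescence after 30 min at room temperature.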

[3] = qHTS assay to identify small molecule agonists of the NFkB signaling pathway (AID 1159509; active = well fitted curve in the direction sought with a large enough effect in the signal ratio in the repeat runs, not every such curve was filed as active; the % refers to the signal ratio; note: series mostly up to about 61 µM)
Procedure, shortened: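 Pathway activation was measured in ME-180 cells stably expressing beta-lactamase under NF-kB response element control. Substrate cleavage was read as the 460/530 nm emission shift after 5 hr compound incubation.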

[4] = qHTS assay to identify small molecule agonists of the NFkB signaling pathway - cell viability counter screen (AID 1159515; calls by dose curve; note: series mostly up to about 61 µM; nearly all actives have a fitted effect of over 55% in size)
Procedure, shortened: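 Cells are seeded (2,000 NFkB-bla ME-180 per well), rested overnight, and dosed with DMSO-dissolved compounds for 5 hr at 37 C. Viability is then read by CellTiter-Glo luminescence after 30 min at room temperature.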

[5] = qHTS assay to identify small molecule agonists of the endoplasmic reticulum stress response signaling pathway (AID 1159516; active = well fitted activation curve with a large enough effect in the signal ratio in the repeat runs, not every such curve was filed as active; the % refers to the signal ratio)
Procedure, shortened: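 Cells are seeded at 1,500 per well and incubated overnight. Compounds in DMSO are added for 5 hr at 37 C, then beta-lactamase FRET substrate for 2 hr at room temperature, and fluorescence at 460 and 530 nm is measured.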

[6] = qHTS assay to identify small molecule agonists of the endoplasmic reticulum stress response signaling pathway - cell viability counter screen (AID 1159517; calls by dose curve;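 note: HeLa cells carrying an ER stress response element beta-lactamase reporter; series mostly up to about 61 µM; nearly all actives have a fitted effect of over 50% in size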)
Procedure, shortened: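 Cpd-treated ESRE-bla HeLa (5 hr, 37 C) → LiveBLAzer 2 hr RT → CellTiter-Glo 30 min RT → luminescence.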

[7] = qHTS assay to identify small molecule antagonists of the retinoid-related orphan receptor gamma (ROR-gamma) signaling pathway - cell viability counter screen (AID 1159520); note: nearly all actives have a fitted effect of over 50% in size
Procedure, shortened: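 Tet-on ROR gamma CHO cells (1,000/well) were plated 4 hr, given compounds in DMSO for 2 hr at 37 C, then induced with 1 uM final doxycycline for 16 hr. Viability was read as ATP by CellTiter-Glo luminescence after 30 min.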

[8] = target: Nuclear receptor ROR-gamma (Homo sapiens) (UniProt P51449); assay: qHTS assay to identify small molecule antagonists of the retinoid-related orphan receptor gamma (ROR-gamma) signaling pathway (AID 1159521)
Procedure, shortened: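 Tet-on RORγ CHO cells carrying a ROR response element–luciferase reporter were pretreated with compounds for 2 h, then induced with 1 uM (final) doxycycline hyclate for 16 h at 37 C. Antagonism was read as decreased ONE-Glo luminescence.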

[9] = qHTS assay to identify small molecule agonists of the AP-1 signaling pathway - cell viability counter screen (AID 1159525; calls by dose curve; note: nearly all actives have a fitted effect of over 55% in size)
Procedure, shortened: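 Each titration point was normalised to DMSO and tetra n-octyl ammonium bromide controls. The read was Cell Titer Glo luminescence after 30 min at RT, following 5 h compound exposure of ME-180 AP-1-bla cells at 37 °C.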

[10] = qHTS assay to identify small molecule agonists of the AP-1 signaling pathway (AID 1159526; calls by dose curve)
[11] = target: Retinoic acid receptor RXR-alpha (Homo sapiens) (UniProt P19793); assay: qHTS assay to identify small molecule agonists of the RXR signaling pathway (AID 1159527; calls by dose curve; note: nearly all actives have a fitted effect of over 35% in size; note: potency is the fitted concentration of half-maximal effect)
Procedure, shortened: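 GeneBLAzer RXR-alpha-UAS-bla HEK 293T cells in medium with 2% charcoal-stripped FBS, pre-incubated 5 hr at 37 C, then exposed to compounds 16 hr. Beta-lactamase reporter read by FRET substrate, 2 hr room temperature, 460/530 nm emission.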

[12] = qHTS assay to identify small molecule agonists of the RXR signaling pathway - cell viability counter screen (AID 1159529)
Procedure, shortened: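 RXR-alpha-UAS-bla HEK 293T cells in medium with 2% charcoal-stripped FBS were preincubated 5 hr, then exposed to compounds for 16 hr at 37 C. Viability was read as CellTiter-Glo luminescence after 30 min at room temperature.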

[13] = qHTS assay to identify small molecule antagonists of the retinoid acid receptor (RAR) signaling pathway - cell viability counter screen (AID 1159551); note: nearly all actives have a fitted effect of over 35% in size
Procedure, shortened: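 Cells (C3RL4) are plated, incubated overnight, dosed with compound in DMSO, then given retinol at 1 uM final. After 6 h at 37 C, CellTiter-Glo is added and luminescence read following 30 min at room temperature.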

[14] = qHTS assay to identify small molecule antagonists of the retinoic acid receptor (RAR) signaling pathway (AID 1159552; note: nearly all actives have a fitted effect of over 50% in size; note: potency is the fitted concentration of half-maximal effect)
Procedure, shortened: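 RARE-luc C3RL4 cells; cpds + 1 uM (final) retinol, 6 hr, 37 C/5% CO2; luciferase reagent, 30 min RT, luminescence readout. Inhibitors of retinol-driven signal scored.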

[15] = qHTS assay to identify small molecule agonists of the retinoic acid receptor (RAR) signaling pathway (AID 1159553)
Procedure, shortened: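 Seed C3RL4 reporter cells at 1,000 per well and incubate overnight at 37 C. Add compounds in DMSO, incubate 6 hr. Add luciferase reagent, wait 30 min at room temperature, read luminescence.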

[16] = qHTS assay to identify small molecule antagonists of the estrogen related receptor (ERR) signaling pathway - cell viability counter screen (AID 1224818); note: series mostly up to about 46 µM
Procedure, shortened: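 ERR cells, 2,000/well; 6 h settle at 37 C/5% CO2; compound pin transfer (DMSO); 17.5 h at 37 C; CellTiter-Fluor, 30 min, fluorescence read.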

[17] = qHTS assay to identify small molecule antagonists of the estrogen related receptor signaling pathway with the pleiotropic PPARgamma coactivator (PGC) cell viability counter screen (AID 1224822;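 note: series mostly up to about 46 µM; viability read after 17.5 h compound exposure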)
Procedure, shortened: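 Multiplexed viability counter screen run in PGC/ERR cells treated with compounds for 17.5 h at 37 C; live-cell protease signal measured by CellTiter-Fluor fluorescence.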

[18] = qHTS assay to identify small molecule antagonists of the estrogen related receptor (ERR) signaling pathway (AID 1224819)
Procedure, shortened: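 qHTS in ERR cells, 2,000/well, 1536 format. Cpd (DMSO) added after 6 h settle, 18 h 37 C. One-Glo luminescence, 30 min RT.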

[19] = qHTS assay to identify small molecule agonists of the estrogen related receptor (ERR) signaling pathway (AID 1224820); note: potency is the fitted concentration of half-maximal effect
Procedure, shortened: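 An ERR cell line provided by NTP was seeded at 2,000 cells per well and allowed to settle for 6 h before compounds in DMSO were added. After 18 h at 37 C, luciferase activity was measured by One-Glo luminescence.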

[20] = tested on: estrogen-related receptor alpha (ERRalpha) with PGC-1alpha coactivator, human; assay: qHTS assay to identify small molecule antagonists of the estrogen related receptor signaling pathway with the pleiotropic PPARgamma coactivator (PGC) (AID 1224821; calls by dose curve)
Procedure, shortened: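 A PGC/ERR cell line supplied by NTP is seeded, allowed 6 h at 37 C, and treated with test compounds in DMSO for 18 h. Signal is then measured as luciferase luminescence using One-Glo.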

Sequence of Retinoic acid receptor RXR-alpha (Homo sapiens) (P19793 whole entry, looked up): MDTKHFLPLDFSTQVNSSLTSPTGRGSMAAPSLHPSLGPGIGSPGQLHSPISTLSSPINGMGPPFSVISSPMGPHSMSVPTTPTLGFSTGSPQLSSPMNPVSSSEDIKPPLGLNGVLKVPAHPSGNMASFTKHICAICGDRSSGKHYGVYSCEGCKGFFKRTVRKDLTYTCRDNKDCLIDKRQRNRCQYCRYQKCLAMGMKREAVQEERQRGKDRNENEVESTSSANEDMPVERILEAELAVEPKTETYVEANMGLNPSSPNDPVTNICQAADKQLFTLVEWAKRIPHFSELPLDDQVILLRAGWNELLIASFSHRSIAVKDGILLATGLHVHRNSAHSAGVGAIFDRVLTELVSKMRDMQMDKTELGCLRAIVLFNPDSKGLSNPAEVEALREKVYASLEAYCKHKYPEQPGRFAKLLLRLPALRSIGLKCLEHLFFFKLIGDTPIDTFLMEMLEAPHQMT

| SMILES | outcome [1] | outcome [2] | outcome [3] | outcome [4] | outcome [5] | outcome [6] | Potency [7] | Potency [8] | Potency [9] | Potency [10] | Potency [11] | Potency [12] | outcome [13] | Potency [14] | outcome [15] | outcome [16] | outcome [17] | outcome [18] | Potency [19] | outcome [20] |
| --- | --- | --- | --- | --- | --- | --- | --- | --- | --- | --- | --- | --- | --- | --- | --- | --- | --- | --- | --- | --- |
| CC1(C)[C@@H]2CC[C@@]1(C)C(=O)C2 | inactive | inactive | inactive | inactive | inactive | inactive | inactive | inactive | inactive | inactive | inactive | inactive | inactive | inactive | inactive | – | – | – | – | – |
| CCCC(CCC)C(=O)O | inactive | – | inactive | inactive | inactive | inactive | inactive | – | inactive | inactive | – | inactive | inactive | – | – | inactive | inactive | – | – | – |
| Oc1ccc(/C=C/c2cc(O)cc(O)c2)cc1 | inactive | – | inactive | inactive | inactive | inactive | inactive | inactive | inactive | inactive | inactive | inactive | inactive | 49 µM (active) and 43.3 µM (active) | – | – | inactive | inactive | 3.62 µM (active) | – |
| Nc1ccn([C@H]2CC[C@@H](CO)O2)c(=O)n1 | – | inactive | inactive | inactive | inactive | inactive | inactive | inactive | inactive | inactive | inactive | inactive | inactive | – | – | inactive | inactive | – | – | – |
| O=C(O)c1cccc([N+](=O)[O-])c1 | inactive | – | inactive | inactive | inactive | inactive | inactive | inactive | inactive | inactive | inactive | inactive | inactive | – | – | – | – | – | – | – |
| OC(Cn1cncn1)(Cn1cncn1)c1ccc(F)cc1F | – | – | inactive | inactive | inactive | inactive | inactive | inactive | inactive | inactive | – | inactive | inactive | – | – | – | – | – | – | – |
| CNC[C@H](O)c1cccc(O)c1 | inactive | inactive | inactive | inactive | inactive | inactive | inactive | – | inactive | inactive | inactive | inactive | inactive | inactive | inactive | inactive | inactive | inactive | inactive | – |
| O=C1NC(=O)c2ccccc21 | – | inactive | inactive | inactive | inactive | inactive | inactive | inactive | inactive | inactive | inactive | inactive | inactive | – | – | – | – | – | – | – |
| O=S(=O)(O)c1ccc2cc(O)ccc2c1 | inactive | inactive | inactive | inactive | inactive | inactive | inactive | – | inactive | inactive | inactive | inactive | inactive | inactive | inactive | – | – | – | – | – |
| NC(=O)c1cnccn1 | inactive | – | inactive | inactive | inactive | inactive | inactive | inactive | inactive | inactive | inactive | inactive | inactive | – | – | inactive | inactive | inactive | inactive | inactive |
| NC(N)=NC(=O)c1nc(Cl)c(N)nc1N | – | – | inactive | inactive | inactive | inactive | inactive | inactive | inactive | inactive | inactive | inactive | inactive | – | – | inactive | inactive | – | – | – |
| O=C(O)/C=C\C(=O)O | – | inactive | inactive | inactive | inactive | inactive | inactive | inactive | inactive | inactive | inactive | inactive | inactive | – | – | – | – | – | – | – |
| C/C=C/c1ccc(OC)cc1 | inactive | inactive | inactive | inactive | inactive | inactive | inactive | inactive | inactive | inactive | inactive | inactive | inactive | – | – | – | – | – | – | – |
| NS(=O)(=O)c1cc(C(=O)O)c(NCc2ccco2)cc1Cl | inactive | inactive | inactive | inactive | inactive | inactive | inactive | inactive | inactive | inactive | – | inactive | inactive | – | inactive | – | – | – | – | – |
| O=C(C1CCCCC1)N1CC(=O)N2CCc3ccccc3C2C1 (stereo not drawn) | – | – | inactive | inactive | inactive | inactive | inactive | inactive | inactive | inactive | – | inactive | inactive | inactive | inactive | inactive | inactive | inactive | inactive | inactive |
| O=C(c1ccccc1)c1ccccc1 | – | – | inactive | inactive | inactive | inactive | inactive | – | inactive | inactive | inactive | inactive | inactive | inactive | inactive | – | – | – | – | – |
| O=C(O)C(=O)O | inactive | – | inactive | inactive | inactive | inactive | inactive | – | inactive | inactive | inactive | inactive | inactive | inactive | inactive | – | – | – | – | – |
| COc1c2occc2cc2ccc(=O)oc12 | – | – | inactive | inactive | inactive | inactive | inactive | – | inactive | inactive | inactive | inactive | inactive | inactive | inactive | – | – | – | – | – |
| Cn1c(=O)c2[nH]cnc2n(C)c1=O | – | inactive | inactive | inactive | inactive | inactive | inactive | – | inactive | inactive | 13.8 µM (active) and inactive | inactive | inactive | – | – | inactive | inactive | – | – | – |

Source: PubChem BioAssay (Tox21)
